Experimental data as given in PubChem BioAssay (Tox21).
Several values for one entry are separate records, joined by “and”; a condition that tells them apart may be missing. Identical values can stand only once. Inconclusive results are not listed. Some compounds were tested as several samples or in several runs, with calls that do not always agree. Activity calls are given as the source filed them. Unless noted, the call rests on the fitted dose curve; in most records, active means well fitted curve in the direction sought with a large enough effect in the repeat runs; inconclusive means weak or mixed curves; inactive means no such curve, though single readings can be large; an effect the other way counts as inactive or inconclusive.

Experiments:
[1] = qHTS assay for small molecule agonists of the p53 signaling pathway (AID 651631; calls by dose curve; further: nearly all actives have a fitted effect of over 15% in size; further: potency means the concentration at half of the fitted maximal effect)
Outline: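 HCT-116 cells carrying a beta-lactamase reporter under p53 response elements were dosed with compound for 16 h at 37 °C. LiveBLAzer B/G FRET substrate was then added for 2 h at room temperature, and fluorescence intensity was read to detect pathway agonism.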

[2] = qHTS assay for small molecules that induce genotoxicity in human embryonic kidney cells expressing luciferase-tagged ATAD5 (AID 651632); further: nearly all actives have a fitted effect of over 15% in size
Outline: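 HEK293T cells carrying a luciferase reporter tagged to ATAD5 were exposed to compound or DMSO vehicle for 16 hr at 37C, 5% CO2. Amplite was added, and after 30 min at room temperature luciferase activity was read as a marker of ATAD5 induction.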

[3] = qHTS assay for small molecule agonists of the p53 signaling pathway - cell viability (AID 651633; calls by dose curve; further: nearly all actives have a fitted effect of over 30% in size; further: potency means the concentration at half of the fitted maximal effect)
Outline: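 p53RE-bla cells, seeded at 4,000 per well and rested 5 h at 37 C/5% CO2, received compounds in DMSO for 16 h at 37 C. CellTiter-Glo was then added, and luminescence was read after 30 min at room temperature to gauge cytotoxicity.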

[4] = qHTS assay for small molecule disruptors of the mitochondrial membrane potential - cell viability (AID 720634; calls by dose curve;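 further: human HepG2 liver cancer cells; series mostly up to about 83 µM; nearly all actives have a fitted effect of over 20% in size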)
Outline: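 HepG2 cells seeded overnight at 37 C, then exposed to compound or DMSO for 1 hr at 37 C, 5% CO2. m-MPI dye added, then CellTiter-Glo for 30 min at room temperature; viability read as ATP luminescence.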

[5] = qHTS assay for small molecule disruptors of the mitochondrial membrane potential (AID 720635); further: potency means the concentration at half of the fitted maximal effect
Outline: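 HepG2 cells (2,000/well) attached overnight at 37C, then took compound for 1 hr at 37C, 5% CO2. Mito-MPS dye was added for 30 min; fluorescence was read at 490/535 nm (monomers) and 540/590 nm (aggregates).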

[6] = qHTS assay to test for compound auto fluorescence at 590 nm (red) in HepG2 cells (AID 720674)
Outline: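 Intrinsic compound fluorescence in the red window (Ex/Em 540/590 nm) is measured in attached HepG2 cells exposed for 1 hr, DMSO vehicle as baseline, benchmarked to Rose Bengal sodium.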

[7] = qHTS assay to test for compound auto fluorescence at 535 nm (green) in HepG2 cells (AID 720675)
[8] = qHTS assay to test for compound auto fluorescence at 460 nm (blue) in HEK293 cells (AID 720678)
Outline: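 Blue-channel (Ex/Em 405/460 nm) intensity measured in HEK293 cultures after overnight compound exposure at 37C; signal expressed relative to triamterene. Cells plated 2,000 per well in 10% dialyzed FBS medium and allowed 4-5 hr to attach.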

[9] = qHTS assay to test for compound auto fluorescence at 590 nm (red) in HEK293 cells (AID 720679)
Outline: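 Red-channel autofluorescence (Ex/Em 540/590 nm; Rose Bengal sodium reference) was measured after overnight 37C, 5% CO2 exposure of attached HEK293 cells, 2,000 per well in medium with 10% dialyzed FBS.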

[10] = qHTS assay for small molecules that induce genotoxicity in human embryonic kidney cells expressing luciferase-tagged ATAD5 - cell viability (AID 651634; calls by dose curve; further: nearly all actives have a fitted effect of over 25% in size)
Outline: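 HEK293T cells expressing luciferase-tagged ATAD5 were exposed to compound or DMSO for 15.5 hr at 37C, 5% CO2. Viability was then read as live-cell protease activity by CellTiter-Fluor fluorescence after 30 min at 37C.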

Measured: Potency

O=S1(=O)CCCO1
not listed: [10]
inactive: all other assays above

C[C@]12CC[C@@H]3c4ccc(O)cc4CC[C@H]3[C@@H]1CC[C@H]2O
active: [1] 15.6 µM and 27.3 µM | [5] 27.8 µM and 27.3 µM
not listed: [4] | [10]
inactive: all other assays above

CC(C)=CCO
not listed: [10]
inactive: all other assays above

COC(=O)c1ccc(C)cc1
not listed: [10]
inactive: all other assays above

OC[C@@H](O)[C@@H](O[C@@H]1O[C@H](CO)[C@H](O)[C@H](O)[C@H]1O)[C@H](O)[C@@H](O)CO
not listed: [10]
inactive: all other assays above

CCCCCCCCCCCCCO
not listed: [10]
inactive: all other assays above

NCCS(=O)(=O)O
inactive and 7.13 µM (active): [5]
not listed: [4]
inactive: all other assays above

C=C1C[C@H]2[C@@H]3C=C(C)C4=CC(=O)CC[C@]4(C)[C@H]3CC[C@]2(C)[C@@]1(OC(C)=O)C(C)=O
not listed: [10]
inactive: all other assays above

CCCCCCCCCCC(CO)CCCCCCCC (stereo not drawn)
not listed: [4] | [10]
inactive: all other assays above

CCCCCCCC/C=C\CCCCCCCC(=O)O
not listed: [10]
inactive: all other assays above

Brc1nc2ccccc2s1
not listed: [4]
inactive: all other assays above

CCc1cccc2c3c([nH]c12)C(CC)(CC(=O)O)OCC3 (stereo not drawn)
not listed: [4] | [5] | [10]
inactive: all other assays above

Nc1ccc(N)c(Cl)c1
active: [5] 3.85 µM and 27.3 µM
not listed: [10]
inactive: all other assays above

COCCOCCOCCO
not listed: [4] | [5] | [10]
inactive: all other assays above

IC(I)I
not listed: [4] | [5]
inactive: all other assays above

NCCOCCO
not listed: [4]
inactive: all other assays above

C=CCCCCCCCCCC
not listed: [4] | [10]
inactive: all other assays above

CC/C(=C(/CC)c1ccc(O)cc1)c1ccc(O)cc1
active: [1] 9.44 µM and 13.6 µM and 15.4 µM | [3] 60.6 µM | [5] 7.5 µM and 6.06 µM and 10.9 µM
not listed: [2]
inactive: all other assays above

CC(=O)OC(C)C
not listed: [10]
inactive: all other assays above

O=C(O)CCCCCCCCCCCC(=O)O
not listed: [10]
inactive: all other assays above

CN(C)C
not listed: [4] | [10]
inactive: all other assays above

Cc1ccc2c(c1)C(=O)OC2=O
not listed: [10]
inactive: all other assays above

C=CCNCC=C
not listed: [4] | [5]
inactive: all other assays above

O=[Se](O)O
8.64 µM (active) and inactive: [5]
24.4 µM (active) and inactive: [1]
not listed: [10]
inactive: all other assays above

CC(=O)Oc1c(C)c(C)c2c(c1C)CC[C@@](C)(CCC[C@H](C)CCC[C@H](C)CCCC(C)C)O2
not listed: [2] | [4] | [10]
inactive: all other assays above
